PubChem BioAssay (NCATS)

These compounds were tested against Nicotinamide N-methyltransferase (Homo sapiens) (UniProt P40261) (assay: Confirmatory Screen for Target Class Profiling of Small Molecule Inhibitors of Methyltransferases (AID 1745852)). Conditions: MTase-Glo luminescence, SAH detection, recombinant enzyme; measured here: NNMT max response; stronger effect = lower value.
Chain of Nicotinamide N-methyltransferase (Homo sapiens) (P40261 whole entry, looked up): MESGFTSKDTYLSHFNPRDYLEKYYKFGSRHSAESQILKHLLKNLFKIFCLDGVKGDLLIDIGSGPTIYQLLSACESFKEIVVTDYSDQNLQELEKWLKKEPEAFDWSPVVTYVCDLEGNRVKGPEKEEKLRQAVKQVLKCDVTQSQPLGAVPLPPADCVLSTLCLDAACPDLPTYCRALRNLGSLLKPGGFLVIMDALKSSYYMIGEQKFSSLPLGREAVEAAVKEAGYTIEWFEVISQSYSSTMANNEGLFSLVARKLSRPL

**Q.** Which activity does the source give for `Cc1ccc(-c2ccc(N)nc2)c2cccnc12` here?
**A.** Its activity is -2.78%.

**Q.** How did the activity turn out when `COc1cccc(CN2C(=O)c3nc4ccccc4n3CC2(C)C(=O)NC2CCC(C)CC2)c1` (stereo not given) was run?
**A.** Its activity is -42.5%.

**Q.** For `CCCC1c2cccn2CCN1C(=O)Nc1ccc(Br)cc1` (stereo not given), which activity is on record?
**A.** Its activity is -18.3%.

**Q.** For `Cc1nc2c3ccccc3n3c(CCCC(=O)NCCCN(C)Cc4ccccc4)nnc3n2n1`, which activity is on record?
**A.** Its activity is -3.81%.

**Q.** How did the activity turn out when `CCOC(=O)c1cc2n(n1)CC(C)(C(=O)NCCC(C)C)N(c1ccccc1C)C2=O` (stereo not given) was run?
**A.** The activity was 3.85%.

**Q.** `CCN1CCN(c2nc3c(S(=O)(=O)c4ccc(Br)cc4)nnn3c3ccccc23)CC1` was tested. Which activity did it give?
**A.** The activity was -1.61%.

**Q.** How did the activity turn out when `COc1ccc(CCNC(=O)c2ccc3c(=O)[nH]c4c(C(=O)NCC5CCCO5)sc(=S)n4c3c2)cc1OC` (stereo not given) was run?
**A.** The activity was -23.3%.

**Q.** For `Cc1cc2c(cc3n2CC(C)(C(=O)NC2CCCCCCC2)N(Cc2ccco2)C3=O)o1` (stereo not given), which activity is on record?
**A.** The activity was -37.5%.

**Q.** How did the activity turn out when `Cc1ccccc1-c1[nH]nc2ncc(-c3c(C)noc3C)nc12` was run?
**A.** Its activity is -31.8%.

**Q.** `CCOC(=O)c1ccc(NC(=O)Cn2c(=O)oc3cc(S(=O)(=O)N4CCCC4)ccc32)cc1` was tested. Which activity did it give?
**A.** The activity was -9.52%.

**Q.** With `Cn1c(COc2cccc(CN3CCCC3)c2Cl)nnc1C1CC(N)C1` (stereo not given) as the compound, how does the activity read?
**A.** The activity was -2.09%.

**Q.** Which activity does the source give for `N#Cc1cnc(N2CC3CCC(C2)N3CC(F)(F)F)s1` here?
**A.** Its activity is -7.9%.

**Q.** `CCC1CCCCN1CCCNC(=O)Cn1ccc2cc(S(=O)(=O)N3CCCCC3)ccc21` (stereo not given) was tested. Which activity did it give?
**A.** Its activity is -2.34%.

**Q.** For `O=C(Nc1ccccc1)c1cnc2c(c1)N(C(=O)Cc1ccc(O)cc1)CCC2`, which activity is on record?
**A.** Its activity is -4.08%.

**Q.** How did the activity turn out when `COc1ccc(-c2nnn3c2nc(N2CCOCC2)c2ccccc23)cc1` was run?
**A.** The activity was -27.8%.

**Q.** `CCc1ccc(N2C(=O)c3cc4sccc4n3CC2(C)C(=O)NC2CCCCCC2)cc1` (stereo not given) was tested. Which activity did it give?
**A.** Its activity is -5.2%.

**Q.** With `COCc1nc2nc(-c3ccccc3)c(-c3ccc(O)c(F)c3)cc2n1C` as the compound, how does the activity read?
**A.** The activity was -53%.

**Q.** With `Cn1cc(CN2CCCC(COc3ccccc3C(=O)N3CCCCC3)C2)c2ccccc21` (stereo not given) as the compound, how does the activity read?
**A.** The activity was 4.53%.

**Q.** `O=C(Nc1ccc2c(N3CCOCC3)ncnc2c1)c1cccc(Cl)c1` was tested. Which activity did it give?
**A.** Its activity is -7.95%.

**Q.** With `FC(F)(F)c1cccc(-c2nccn3c(C4CN(Cc5ccc6cn[nH]c6c5)C4)ncc23)c1` as the compound, how does the activity read?
**A.** The activity was -12.8%.

**Q.** With `CC1CCCCC1NC(=O)C1(C)Cn2c(cc3sccc32)C(=O)N1Cc1ccc(Cl)cc1` (stereo not given) as the compound, how does the activity read?
**A.** Its activity is -8.12%.

**Q.** How did the activity turn out when `Cc1nc2cccnc2n1CC1CCCN(S(=O)(=O)c2ccc3c(c2)OCCO3)C1` (stereo not given) was run?
**A.** Its activity is -4.66%.

**Q.** `Cn1cnc(CN2CCNc3cc(Nc4ccccc4)ncc3C2)c1` was tested. Which activity did it give?
**A.** The activity was 4.88%.

**Q.** How did the activity turn out when `CC1(C)[C@H](Cc2cc(-c3ccccc3)on2)C[C@@H]1NCC1CC1` was run?
**A.** The activity was -6.44%.

**Q.** `COc1ccc(CCNC(=O)c2ccc3c(=O)[nH]c4c(C(=O)NC5CCCC5)sc(=S)n4c3c2)cc1OC` was tested. Which activity did it give?
**A.** The activity was -49.2%.

**Q.** How did the activity turn out when `COc1ccc2nc([C@H]3CCN(C4CCCCC4)C3)[nH]c2c1` was run?
**A.** The activity was -3.99%.

**Q.** `CCOCCCN1C(=O)c2cc3c(OC)ccc(OC)c3n2CC1(C)C(=O)NC1CCCCC1` (stereo not given) was tested. Which activity did it give?
**A.** Its activity is -17.7%.

**Q.** Which activity does the source give for `O=C(NCc1ccc2c(c1)OCO2)c1sc(=S)n2c1[nH]c(=O)c1cc(Cl)ccc12` here?
**A.** Its activity is -69.1%.

**Q.** How did the activity turn out when `COc1cc2c(cc1O)NC(=O)CC2c1cn[nH]c1-c1cc(C)ccc1C` (stereo not given) was run?
**A.** Its activity is -6.25%.

**Q.** How did the activity turn out when `FC(F)(F)c1ccnc(N2CC[C@H](c3nnc(-c4ccncc4)o3)C2)n1` was run?
**A.** Its activity is -59.3%.

**Q.** With `COC(=O)c1cc2n(n1)CC(C)(C(=O)NC1CCC(C)CC1)N(Cc1ccc(OC)cc1OC)C2=O` (stereo not given) as the compound, how does the activity read?
**A.** Its activity is -66.9%.

**Q.** Which activity does the source give for `O=C(NCCc1ccc(Cl)cc1)c1ccc2c(=O)[nH]c3c(C(=O)NCC4CCCO4)sc(=S)n3c2c1` (stereo not given) here?
**A.** Its activity is -49.4%.

**Q.** How did the activity turn out when `COc1cccc([S+](=O)([O-])N2CCC3(C2)N=C(c2cccnc2)C(=O)N3)c1` (stereo not given) was run?
**A.** Its activity is -8.17%.

**Q.** How did the activity turn out when `CCCCNC(=O)c1cccc(-c2cc(N3CCN(C)CC3)nc(N)n2)c1` was run?
**A.** Its activity is -3.76%.

**Q.** `O=C(Nc1ccc2c(N3CCCCC3)ncnc2c1)c1ccccc1C(F)(F)F` was tested. Which activity did it give?
**A.** The activity was -10.2%.

**Q.** `CCCN1CCn2c3c(c4cc(OC)ccc42)CCN=C31` was tested. Which activity did it give?
**A.** The activity was -6.4%.

**Q.** Which activity does the source give for `COc1ccc(CCN2C(=O)c3cc4oc(C)cc4n3CC2(C)C(=O)NC2CCCCC2)cc1OC` (stereo not given) here?
**A.** Its activity is -78.3%.

**Q.** How did the activity turn out when `Cc1ccc2c(c1)c(-n1cccc1)c1n2CC(C)(C(=O)NCCC(C)C)N(Cc2cccnc2)C1=O` (stereo not given) was run?
**A.** Its activity is -51.8%.

**Q.** For `c1ccc(CN2CCc3c(sc4ncnc(N5CCOCC5)c34)C2)cc1`, which activity is on record?
**A.** Its activity is -44.8%.

**Q.** How did the activity turn out when `O=C(Nc1ccc(F)c(Cl)c1)N1CCn2cccc2C1Cc1ccccc1` (stereo not given) was run?
**A.** The activity was -5.36%.
